EWS-Fli block – blocks EWS/Fli oncoprotein-driven transcription; A673 NR0B1-luciferase reporter, viability-normalised; inhibition, % at 12.6 µM; 0.67% of 350,000 active; AID 651661;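 active = mean inhibition of at least 50% after viability correction, with every replicate also passing that limit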;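 also: firefly luciferase signal divided by Alamar Blue viability fluorescence both relative to DMSO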
TWEAK-Fn14 inh – inhibitors of TWEAK-Fn14 interaction signaling; TWEAK-stimulated Fn14 reporter cells, luciferase luminescence, 8 h; inhibition, % at 10 µM; 2% of 360,000 active; in the data active = inhibition above about 50%
LGR2 inh – blocks bursicon-induced cAMP signaling via Drosophila LGR2 | HEK293 LGR2, CRE-luciferase, bursicon-stimulated, 4 h | inhibition, % at 9.99 µM | 0.35% of 380,000 active | AID 720647;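 active = drop in luminescence signal, shown as inhibition above about 50% in the replicate tests, limit read from the data, passing the limit was not always enough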;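 also: agonist challenge used bursicon conditioned medium at about half maximal strength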
TROY signal inh – blocks TROY-dependent signaling in reporter cells. 0.98% of 360,000 active. inhibition, % at 10 µM. Q293 LMP1-TROYcd NF-kB luciferase reporter, 4 h;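 active = compounds whose plate-normalised and pattern-corrected inhibition of the luciferase reporter signal at the single screening dose is 50% or more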
EBV LMP1 NFkB – Epstein-Barr LMP1 NF-kappaB reporter inhibition; LMP1-induced NF-kappaB luciferase reporter cells, luminescence; inhibition, % at 12.5 µM; 0.69% of 350,000 active; in the data active = inhibition above about 41%
Each line names hits and unclear results; the compound was inactive in the other large screens. Compounds with a hit are over-represented: about 2.5% of the library has one in this group of screens.

O=C(Nc1nc2c(F)cc(F)cc2s1)C1CCN(C(=O)c2ccc(F)cc2)CC1	none
O=C(Nc1cccc(F)c1)N1CCCCN2[C@@H](CO)[C@@H](c3ccc(C#Cc4ccccc4)cc3)[C@@H]2C1	EWS-Fli block 75.9 (no result: TWEAK-Fn14 inh, TROY signal inh, EBV LMP1 NFkB)
Cn1nnnc1N=N/C(=N/Nc1ccccc1)c1ccccc1	EBV LMP1 NFkB 60.2
N#CCn1nnc(-c2ccc3c(c2)OCO3)n1	none (no result: EWS-Fli block, LGR2 inh)
COc1ccc(-c2cncnc2-c2ccc(OC)cc2O)cc1	TWEAK-Fn14 inh 69
O=C(Oc1c(-c2ccccc2)oc2ccccc2c1=O)c1ccccc1	none (no result: EWS-Fli block)
CCN(CC)S(=O)(=O)c1ccc(N/N=C/c2cc(OC)c(OC)cc2OC)nc1	none (no result: EWS-Fli block)
O=C(CSc1nnc(-c2ccc(Br)cc2)o1)Nc1cccc(C(=O)O)c1	EBV LMP1 NFkB 75 (no result: EWS-Fli block)
CCCNC(=O)C[C@@H]1C[C@H]2c3cc(NC(=O)Cc4ccncc4)ccc3O[C@H]2[C@H](CO)O1	none (no result: TWEAK-Fn14 inh, TROY signal inh, EBV LMP1 NFkB)
COc1ccc(C(C)(O)c2nc(-c3ccccc3C)cs2)cc1 (stereo not given)	EWS-Fli block 60 (no result: EBV LMP1 NFkB)
O=C(N[C@@H]1CC[C@H](CCn2cc(Cc3ccccc3)nn2)O[C@H]1CO)c1ccccn1	none (no result: TWEAK-Fn14 inh, TROY signal inh, EBV LMP1 NFkB)
COc1ccc(CN(C)C[C@H]2OCCCC[C@@H](C)Oc3ccc(NC(=O)Nc4cccc5ccccc45)cc3C(=O)N([C@H](C)CO)C[C@H]2C)cc1	EWS-Fli block 72 (no result: TWEAK-Fn14 inh, TROY signal inh, EBV LMP1 NFkB)
Fc1ccc(-c2nc3ccccc3c3nc4ccccc4n23)cc1	TWEAK-Fn14 inh 58.0 (no result: LGR2 inh)
C[C@@H]1CN([C@@H](C)CO)C(=O)c2cc(-c3cccc(F)c3)cnc2O[C@@H]1CN(C)C	none (no result: TWEAK-Fn14 inh, TROY signal inh, EBV LMP1 NFkB)
CCN(CC)CCN1C(=O)c2ccccc2NC1c1ccc(N(C)C)cc1 (stereo not given)	TWEAK-Fn14 inh 68 (no result: EWS-Fli block, LGR2 inh)
N#C/C(=C\c1ccc(-c2ccc(F)cc2)o1)C(=O)Nc1nc(-c2cccs2)cs1	none
CCOC1=C2[C@H](c3ccccc3)N(S(=O)(=O)c3ccc(C)cc3)C(C(C)(C)C)[C@H]2C(C#N)(C#N)C(C#N)(C#N)C1 (stereo not given in full)	TWEAK-Fn14 inh 53.8 (no result: EBV LMP1 NFkB)
N#C/C(=N/Nc1ccc(OC(F)(F)F)cc1)C(N)=S	TWEAK-Fn14 inh 80
Cc1ccc(/C=C2\SC(N3CCCC3)=NC2=O)cc1	none (no result: TWEAK-Fn14 inh, TROY signal inh, EBV LMP1 NFkB)
CCCC#Cc1ccc([C@@H]2[C@@H](CO)N3C(=O)CN(C(=O)Nc4ccccc4F)C[C@H]23)cc1	none (no result: TWEAK-Fn14 inh, TROY signal inh, EBV LMP1 NFkB)
Cc1ccc(N2C(=O)c3cccc4c([N+](=O)[O-])ccc(c34)C2=O)c2cccnc12	none
CCN(CC)c1ccc(/C=C(\C#N)c2ccccn2)cc1	TWEAK-Fn14 inh 77, TROY signal inh 71 (no result: EWS-Fli block, LGR2 inh)
NC(c1csc(NC(=O)Nc2cccc(Cl)c2)n1)c1ccccc1Cl (stereo not given)	TWEAK-Fn14 inh 63 (no result: EBV LMP1 NFkB)
CCOc1cc(/C=C2\CN(CC)C/C(=C\c3ccc(O)c(OCC)c3)C2=O)ccc1O	EWS-Fli block 61, TWEAK-Fn14 inh 100, LGR2 inh 69
COc1cc(C2c3cc4c(cc3OC(NNC(N)=O)C2C)OCO4)cc(OC)c1OC (stereo not given)	EWS-Fli block 54
CC1=CC(C)(C)N(C(=O)CCl)c2ccccc21	none
OC[C@H]1[C@H]2c3ccccc3NC[C@H]2N1CC1CCOCC1	none (no result: TWEAK-Fn14 inh, TROY signal inh, EBV LMP1 NFkB)
COc1ccc(C(CNC(=O)Nc2ccc(Cl)cc2)N2CCN(C)CC2)cc1 (stereo not given)	none (no result: EWS-Fli block)
CCn1c2ccccc2c2cc(NC(=O)CNCc3ccccc3OC)ccc21	EWS-Fli block 56.8
COc1cccc(NC(=O)CNC(=O)[C@@H]2Cc3ccccc3CN2C(=O)OC(C)(C)C)c1	none
O=C(Nc1ccc(S(=O)(=O)NC2=NCCCCC2)cc1)c1ccc(Cl)c([N+](=O)[O-])c1	none
O=[N+]([O-])c1ccc(Sc2cccc[n+]2[O-])c2nonc12	EWS-Fli block 56, TWEAK-Fn14 inh 94, TROY signal inh 86
C[C@H]1CCCCO[C@H](CN(C)Cc2ccc3c(c2)OCO3)[C@@H](C)CN([C@@H](C)CO)C(=O)c2cc(NC(=O)C3CCCCC3)ccc2O1	none (no result: TWEAK-Fn14 inh, TROY signal inh, EBV LMP1 NFkB)
NC(=O)C1CCN(CC(O)COc2ccc(-c3ccccc3)cc2)CC1 (stereo not given)	TWEAK-Fn14 inh 107
COCCNC(=O)C[C@H]1C[C@H]2c3cc(N(C)C)ccc3O[C@H]2[C@@H](CO)O1	none (no result: TWEAK-Fn14 inh, TROY signal inh, EBV LMP1 NFkB)
Cn1c(CC(=O)Nc2ccccc2F)nnc1SCC(=O)NC1=NCCS1	TWEAK-Fn14 inh 53
CN(C)C(=O)c1cccc(-c2ccc(C3[C@@H]4CN(C(=O)c5cnccn5)C[C@H]3N4)cc2)c1 (stereo not given in full)	none (no result: TWEAK-Fn14 inh, TROY signal inh, EBV LMP1 NFkB)
